Data from ChEMBL document CHEMBL3988442, “University of Dundee, Small-Polar-MMV Screening Library” (2021).
For some of these results: Results with a measured potency or affinity are listed apart.

Legend:
Set-up in all cases: scale not given: direction of the effect not stated beside the values
[1] = molecular target: Protein translocase subunit SecA (Escherichia coli (strain K12)) (UniProt P10408); experiment: Assay to Identify E. coli SecA ATPase Inhibitors; type: functional; conditions: 30 µM
Chain of Protein translocase subunit SecA (Escherichia coli (strain K12)) (P10408 whole entry): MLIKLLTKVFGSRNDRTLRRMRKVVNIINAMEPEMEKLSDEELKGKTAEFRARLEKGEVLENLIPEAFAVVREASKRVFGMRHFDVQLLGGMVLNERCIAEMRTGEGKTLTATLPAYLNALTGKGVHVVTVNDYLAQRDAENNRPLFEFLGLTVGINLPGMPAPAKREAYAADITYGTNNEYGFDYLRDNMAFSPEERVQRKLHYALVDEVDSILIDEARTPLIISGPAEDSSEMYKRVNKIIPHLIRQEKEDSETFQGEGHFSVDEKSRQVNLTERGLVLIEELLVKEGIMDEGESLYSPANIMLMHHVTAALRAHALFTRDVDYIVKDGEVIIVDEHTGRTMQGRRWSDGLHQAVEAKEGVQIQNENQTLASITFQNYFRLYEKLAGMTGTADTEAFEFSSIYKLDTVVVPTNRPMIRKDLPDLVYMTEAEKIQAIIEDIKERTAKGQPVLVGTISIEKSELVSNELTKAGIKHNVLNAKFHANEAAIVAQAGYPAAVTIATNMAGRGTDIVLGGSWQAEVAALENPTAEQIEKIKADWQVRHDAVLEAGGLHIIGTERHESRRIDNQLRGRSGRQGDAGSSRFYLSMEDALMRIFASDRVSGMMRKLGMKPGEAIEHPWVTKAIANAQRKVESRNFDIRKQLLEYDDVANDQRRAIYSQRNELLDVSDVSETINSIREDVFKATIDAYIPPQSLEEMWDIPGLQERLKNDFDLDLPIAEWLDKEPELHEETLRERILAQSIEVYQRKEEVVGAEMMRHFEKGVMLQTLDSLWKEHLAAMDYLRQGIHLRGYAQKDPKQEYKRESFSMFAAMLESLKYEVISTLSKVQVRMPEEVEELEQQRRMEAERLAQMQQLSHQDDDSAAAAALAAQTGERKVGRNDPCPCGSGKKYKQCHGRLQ

[2] = molecular target: T1, Ubiquitin-activating enzyme e1, putative (Leishmania donovani (strain BPK282A1)) (UniProt E9BSI1); experiment: Leishmania donovani Ubiquitin Activating Enzyme (LdE1); type: functional; conditions: 30 µM
T1 sequence (whole entry): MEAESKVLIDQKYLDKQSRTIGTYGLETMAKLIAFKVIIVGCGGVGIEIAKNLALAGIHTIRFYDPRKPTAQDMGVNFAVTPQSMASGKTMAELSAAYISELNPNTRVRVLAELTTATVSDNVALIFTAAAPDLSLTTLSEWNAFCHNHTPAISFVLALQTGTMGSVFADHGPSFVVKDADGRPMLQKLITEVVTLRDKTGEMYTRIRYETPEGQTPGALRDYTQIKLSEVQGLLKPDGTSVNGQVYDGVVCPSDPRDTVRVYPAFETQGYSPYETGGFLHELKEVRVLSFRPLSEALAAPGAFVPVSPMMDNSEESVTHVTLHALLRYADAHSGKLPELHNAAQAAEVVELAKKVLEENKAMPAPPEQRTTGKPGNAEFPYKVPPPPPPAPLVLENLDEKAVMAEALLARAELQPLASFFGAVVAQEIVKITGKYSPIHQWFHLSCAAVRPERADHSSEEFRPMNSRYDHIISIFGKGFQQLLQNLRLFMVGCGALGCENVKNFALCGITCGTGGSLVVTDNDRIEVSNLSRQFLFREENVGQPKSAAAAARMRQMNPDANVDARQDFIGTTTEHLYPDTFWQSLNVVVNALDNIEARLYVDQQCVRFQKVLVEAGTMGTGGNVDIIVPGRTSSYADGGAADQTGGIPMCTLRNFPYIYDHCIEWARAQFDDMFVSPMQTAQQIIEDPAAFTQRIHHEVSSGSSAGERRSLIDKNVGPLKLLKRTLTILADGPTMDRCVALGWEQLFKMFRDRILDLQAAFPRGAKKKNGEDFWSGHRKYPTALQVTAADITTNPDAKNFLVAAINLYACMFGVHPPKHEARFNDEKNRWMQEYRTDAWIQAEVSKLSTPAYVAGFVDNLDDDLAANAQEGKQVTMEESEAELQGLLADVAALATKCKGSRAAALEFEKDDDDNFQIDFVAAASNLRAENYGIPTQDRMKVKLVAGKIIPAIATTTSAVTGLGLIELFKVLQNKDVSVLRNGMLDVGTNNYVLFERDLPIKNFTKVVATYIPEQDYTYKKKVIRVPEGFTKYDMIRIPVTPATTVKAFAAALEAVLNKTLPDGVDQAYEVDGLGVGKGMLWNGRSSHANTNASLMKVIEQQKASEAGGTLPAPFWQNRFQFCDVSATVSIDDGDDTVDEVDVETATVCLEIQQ

[3] = molecular target: AMP-activated protein kinase, AMPK (Homo sapiens) (UniProt P54646+O43741+P54619+Q9UGJ0+Q9Y478+Q13131+Q9UGI9); experiment: AMP-dependent Kinase enzyme assay. An in vitro enzyme assay that detects ADP turnover that is directly proportional to AMPK activity. This uses naive AMPK that is activated during the assay with MK-8722; type: functional; conditions: 30 µM
[4] = molecular target: Sialic acid-binding Ig-like lectin 9 (Homo sapiens) (UniProt Q9Y336); experiment: Hs-Siglec9 ALPHAscreen SOP 20170721; conditions: 10 µM
Chain of Sialic acid-binding Ig-like lectin 9 (Homo sapiens) (Q9Y336 whole entry): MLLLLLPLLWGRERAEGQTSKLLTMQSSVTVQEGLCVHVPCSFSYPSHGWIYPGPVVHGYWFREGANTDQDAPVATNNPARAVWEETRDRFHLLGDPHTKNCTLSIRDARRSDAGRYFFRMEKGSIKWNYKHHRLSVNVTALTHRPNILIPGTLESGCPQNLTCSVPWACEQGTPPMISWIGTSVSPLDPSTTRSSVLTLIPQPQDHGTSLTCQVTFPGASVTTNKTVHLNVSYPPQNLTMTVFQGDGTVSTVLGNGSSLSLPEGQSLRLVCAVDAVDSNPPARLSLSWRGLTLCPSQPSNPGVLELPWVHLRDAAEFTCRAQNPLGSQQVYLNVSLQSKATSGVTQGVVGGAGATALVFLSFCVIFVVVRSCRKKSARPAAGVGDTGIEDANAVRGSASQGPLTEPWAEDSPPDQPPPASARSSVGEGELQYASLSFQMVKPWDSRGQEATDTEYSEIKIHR

Trypanosoma cruzi = experiment: Trypanosoma cruzi phosphomannomutase and mannose-1-phosphate guanylyltransferase assay; type: functional; conditions: 10 µM
[5] = molecular target: T2, Arginase-2, mitochondrial (Homo sapiens) (UniProt P78540); experiment: in vitro enzyme assay to detect the production of urea directly proportional to the activity of Arginase II; type: functional; conditions: 33.3 µM; further: in the data most compounds retested in dose-response had high values
T2 sequence (whole entry): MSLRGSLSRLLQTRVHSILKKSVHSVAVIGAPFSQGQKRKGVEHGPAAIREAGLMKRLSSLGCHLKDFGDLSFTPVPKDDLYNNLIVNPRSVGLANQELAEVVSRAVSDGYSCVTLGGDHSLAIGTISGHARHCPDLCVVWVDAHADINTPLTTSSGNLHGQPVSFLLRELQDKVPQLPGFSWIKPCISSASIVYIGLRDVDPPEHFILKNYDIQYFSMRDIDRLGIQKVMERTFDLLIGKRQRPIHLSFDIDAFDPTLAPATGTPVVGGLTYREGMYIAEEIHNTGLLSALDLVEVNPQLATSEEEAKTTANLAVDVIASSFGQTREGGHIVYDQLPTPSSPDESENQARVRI

[6] = molecular target: T3, Proteasome subunit beta (Trypanosoma cruzi) (UniProt O96673); experiment: Trypanosoma cruzi proteasome chymotrypsin-like activity (TcProtChymo) assay.; further: in the data most compounds retested in dose-response had high values; type: functional; conditions: 9.37 µM
T3 sequence (whole entry): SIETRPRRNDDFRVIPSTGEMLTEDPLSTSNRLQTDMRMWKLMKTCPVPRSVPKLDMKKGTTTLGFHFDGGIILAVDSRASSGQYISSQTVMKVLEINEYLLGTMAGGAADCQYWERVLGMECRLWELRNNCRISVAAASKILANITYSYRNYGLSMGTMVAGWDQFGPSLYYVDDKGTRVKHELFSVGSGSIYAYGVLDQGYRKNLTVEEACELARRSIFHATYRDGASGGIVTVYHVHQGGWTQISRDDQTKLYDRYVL

Homo sapiens = species: Homo sapiens; experiment: To identify inhibition of the IFN signalling (Jak-Stat) pathway via expression of an eGFP reporter gene under the control of an IFN-stimulated response element (ISRE) containing MxA promoter.; type: functional; conditions: 30 µM
[7] = molecular target: T4, Tyrosyl-tRNA synthetase, putative (Trypanosoma cruzi (strain CL Brener)) (UniProt Q4DSP6); experiment: Trypanosoma cruzi tyrosyl tRNA synthetase (TcYRS) _High Tyrosine SOP; type: functional; conditions: 30 µM; further: in the data most compounds retested in dose-response had high values
T4 sequence (whole entry): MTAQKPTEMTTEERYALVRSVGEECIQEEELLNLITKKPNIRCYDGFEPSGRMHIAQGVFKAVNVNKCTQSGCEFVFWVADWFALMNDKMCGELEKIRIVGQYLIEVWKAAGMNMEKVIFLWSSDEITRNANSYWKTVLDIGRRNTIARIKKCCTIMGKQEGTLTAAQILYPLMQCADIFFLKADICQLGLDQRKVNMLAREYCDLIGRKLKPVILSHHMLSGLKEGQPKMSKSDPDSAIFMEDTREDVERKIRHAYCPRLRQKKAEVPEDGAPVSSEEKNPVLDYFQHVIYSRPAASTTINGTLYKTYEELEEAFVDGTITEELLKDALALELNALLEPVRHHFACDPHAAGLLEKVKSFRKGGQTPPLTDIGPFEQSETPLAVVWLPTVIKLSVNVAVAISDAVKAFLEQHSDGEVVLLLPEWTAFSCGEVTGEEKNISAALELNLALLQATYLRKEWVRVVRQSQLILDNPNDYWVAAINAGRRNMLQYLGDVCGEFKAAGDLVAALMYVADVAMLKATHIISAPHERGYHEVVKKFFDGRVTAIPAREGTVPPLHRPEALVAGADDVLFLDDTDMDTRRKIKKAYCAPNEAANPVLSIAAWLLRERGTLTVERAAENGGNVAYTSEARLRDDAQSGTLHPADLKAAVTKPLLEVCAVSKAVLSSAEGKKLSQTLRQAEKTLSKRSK

[8] = molecular target: T4, Tyrosyl-tRNA synthetase, putative (Trypanosoma cruzi (strain CL Brener)); experiment: Trypanosoma cruzi tyrosyl tRNA synthetase (TcYRS) SOP; type: functional; conditions: 30 µM
[9] = molecular target: Chromo domain-containing protein 1 (Saccharomyces cerevisiae (strain ATCC 204508 / S288c) (Baker's yeast)) (UniProt P32657); experiment: ScCHD-1 Enzyme Inhibition Assay; type: functional; conditions: 30 µM; further: in the data most compounds retested in dose-response had high values
Chain of Chromo domain-containing protein 1 (Saccharomyces cerevisiae (strain ATCC 204508 / S288c) (Baker's yeast)) (P32657 whole entry, the tested form may be a part): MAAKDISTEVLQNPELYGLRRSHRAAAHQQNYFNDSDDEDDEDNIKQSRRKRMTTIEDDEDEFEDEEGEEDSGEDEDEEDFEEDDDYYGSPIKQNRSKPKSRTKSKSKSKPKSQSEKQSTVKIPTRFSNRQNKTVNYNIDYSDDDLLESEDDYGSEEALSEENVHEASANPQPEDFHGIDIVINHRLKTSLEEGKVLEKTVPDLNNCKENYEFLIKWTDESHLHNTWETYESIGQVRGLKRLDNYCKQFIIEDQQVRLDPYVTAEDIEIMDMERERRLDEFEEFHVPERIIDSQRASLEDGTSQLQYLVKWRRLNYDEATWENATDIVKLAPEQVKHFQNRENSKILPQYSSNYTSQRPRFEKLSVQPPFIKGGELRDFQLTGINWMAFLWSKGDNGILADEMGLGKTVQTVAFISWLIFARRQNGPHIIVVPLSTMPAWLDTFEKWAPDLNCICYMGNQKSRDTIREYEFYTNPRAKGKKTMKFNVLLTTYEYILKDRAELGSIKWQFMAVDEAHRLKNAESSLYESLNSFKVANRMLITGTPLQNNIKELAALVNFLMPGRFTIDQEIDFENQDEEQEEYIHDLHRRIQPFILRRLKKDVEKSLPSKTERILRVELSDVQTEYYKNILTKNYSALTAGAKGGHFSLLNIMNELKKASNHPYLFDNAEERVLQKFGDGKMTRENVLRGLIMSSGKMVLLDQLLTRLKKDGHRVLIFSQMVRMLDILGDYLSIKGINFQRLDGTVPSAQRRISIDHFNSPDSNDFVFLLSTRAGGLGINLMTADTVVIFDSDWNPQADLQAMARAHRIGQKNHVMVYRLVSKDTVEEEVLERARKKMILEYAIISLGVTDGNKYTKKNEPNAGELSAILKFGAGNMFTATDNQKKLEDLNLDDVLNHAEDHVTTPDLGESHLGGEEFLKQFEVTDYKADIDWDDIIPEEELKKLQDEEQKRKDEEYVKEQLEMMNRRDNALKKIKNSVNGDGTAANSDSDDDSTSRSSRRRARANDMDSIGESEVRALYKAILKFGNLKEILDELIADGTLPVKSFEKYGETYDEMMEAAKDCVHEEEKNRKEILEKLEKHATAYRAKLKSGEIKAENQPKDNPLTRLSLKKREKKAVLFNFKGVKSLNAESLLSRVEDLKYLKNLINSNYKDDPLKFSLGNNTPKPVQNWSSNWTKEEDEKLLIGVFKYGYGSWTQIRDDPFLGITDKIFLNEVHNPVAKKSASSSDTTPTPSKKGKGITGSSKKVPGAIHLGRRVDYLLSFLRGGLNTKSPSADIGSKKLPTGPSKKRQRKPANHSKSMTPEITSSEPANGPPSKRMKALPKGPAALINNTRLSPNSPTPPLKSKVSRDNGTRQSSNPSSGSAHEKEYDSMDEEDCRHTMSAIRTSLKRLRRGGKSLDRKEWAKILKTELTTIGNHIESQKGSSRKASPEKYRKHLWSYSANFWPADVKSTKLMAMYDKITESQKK

| Compound | Percent Effect [1] [%] | Percent Effect [2] [%] | Percent Effect [3] [%] | Percent Effect [4] [%] | Percent Effect (Trypanosoma cruzi) [%] | Percent Effect [5] [%] | Percent Effect [6] [%] | Percent Effect (Homo sapiens) [%] | Percent Effect [7] [%] | Percent Effect [8] [%] | Percent Effect [9] [%] |
| --- | --- | --- | --- | --- | --- | --- | --- | --- | --- | --- | --- |
| Cc1nc(C)n(CC2CN(CCc3ccncc3)CCO2)n1 (configuration not stated) | -1.44 | 5.48 | 1.35 | 6.79 | 0.979 | 3.64 | 10.3 | 16.9 | 4.3 | 10 | -5.67 |
| CNC(=O)CC1CCN(Cc2nc(-c3cccc(Cl)c3)oc2C)CC1 | -1.83 | 8.11 | -6.08 | 19.1 | 4.05 | 0 | 20.2 | 4.01 | 5.82 | 9.76 | -2.39 |
| Cc1nc(CN2C(=O)CCC23CCN(c2ncccn2)CC3)cs1 | -1.55 | 16 | -2.28 | 4.1 | 5.02 | -54.7 | 19.3 | -8.11 | 5.21 | 5 | -8.28 |
| CC1CCN(C(CNC(=O)CCn2cccn2)c2cccs2)CC1 (configuration not stated) | -0.447 | 13.3 | -0.997 | 10.3 | 2.82 | 8.85 | 26.5 | 4.2 | 6.01 | 21 | -5.13 |
| CC(=O)N1CCCC1c1cccc(Cc2ccccc2F)n1 (configuration not stated) | -3.38 | -9.46 | 3.81 | -1.05 | -2.77 | -1.62 | -1.25 | 26.6 | -4.3 | -9.09 | 3.67 |
| CCOC(C)c1nc(CN2CCNCC2)cs1 (configuration not stated) | -3 | -8.11 | -1.11 | 0.0763 | -3.09 | -5.24 | 6.21 | 14.6 | -1.59 | -4.88 | -3.79 |
| O=C(Cc1ccccc1F)N1C[C@@H]2COC[C@]2(COc2cccnc2)C1 | -2.71 | 8.11 | 2.48 | 0.934 | -1.66 | 10.5 | 17.5 | -1.09 | 3.24 | 12.8 | -2.39 |
| COc1ccc(Br)c(C(=O)NCC2CCN(S(=O)(=O)C3CC3)CC2)c1 | -4.34 | 19.2 | -7.39 | 14 | 6.07 | -3.18 | 19.5 | 20.3 | 4.3 | 17.5 | -9.38 |
| CC(C)CCN1CN=C(NS(=O)(=O)c2ccc(F)cc2)NC1 | -1.41 | 6.67 | 4.23 | 1.92 | -1.38 | -9.33 | 9.61 | -4.88 | 5.29 | 10.3 | -8.81 |
| Cc1cc(NC(=O)Cn2cc(C#N)c(=O)c3cc(Br)ccc32)no1 | -5.99 | -45.3 | -1.25 | 3.63 | -1.27 | -9.9 | 13.8 | 19.5 | -14.8 | -60.5 | 80.7 |
| CCC1CCCN(C(=O)Cc2csc(-c3ncccn3)n2)C1 (configuration not stated) | -2.19 | 21.1 | 0.0664 | -8.02 | 5.26 | -1.92 | 24.1 | 25.1 | 5.39 | 17.1 | -12.4 |
| O=C(COc1ccc2c(c1)CCC2)N1CCOCC1c1ncon1 (configuration not stated) | -2.91 | 2.7 | -3.96 | -4.39 | -4.62 | 1.2 | -1.62 | 13.6 | 4.43 | 6.17 | -2.72 |
| COc1ccc(NCc2nc(=O)n(CCC(C)C)[nH]2)cc1 | -3.47 | 10.5 | 11.6 | 5.94 | -0.0974 | -8.28 | 8.92 | -19 | 4.25 | 10.4 | -2.13 |
| Cc1ccc(N2CC[C@H](OCC3CC3)[C@@H]2Cc2cnn(C)c2)nn1 | -4.88 | 5.41 | -7.52 | -0.711 | -0.195 | 0.833 | 15.1 | 8.56 | 7.92 | 8.54 | 0.632 |
| COc1ccc2nnc(CCCC(=O)NCc3cccn3C)n2n1 | -2.1 | 22.7 | -8.56 | 0.257 | 1.57 | 0.176 | 17.4 | -1.92 | 8.47 | -41 | -12 |
| O=C(c1cccc2cccnc12)N1CCCN(c2cccnn2)CC1 | -6.9 | 10.4 | -4.23 | 1.47 | 6.37 | 1.9 | 10.8 | 0.652 | 2.86 | 11.8 | -27.3 |
| CCc1ncncc1C(=O)N1CCN(Cc2ccco2)CC1 | -3.87 | 0 | 2.99 | -2.08 | -4.2 | 3.24 | 0.592 | 4.36 | -3.45 | -11.1 | 2.25 |
